Hit rate of the full screen: of about 48,000 compounds, about 13,000 (27%) showed an effect of 50% or more. Some of the results follow.
The molecules below were run on Wolbachia pipientis (assay: Anti-Wolbachia Cell-Based Screen). Details: 5 µM.
Type: functional
Set-up: scale not given: in the data most compounds retested in dose-response had high values

SMILES | Percent Effect
c1cn(-c2ccc(CN3CCCC3)cc2)c(-c2cc3n(n2)CCNC3)n1 | 4.696%
CS(=O)(=O)CCN(CC1CCCO1)C1CCCC1 (stereo not drawn) | -6.798%
Cc1cc(C(=O)NCc2ccnc(N3CCN(C)CC3)c2)c(C)s1 | 0.2044%
OCCC1CN(c2nc(-c3ccncc3)nc3c2CCNCC3)CCO1 (stereo not drawn) | -20.05%
CC(=O)N1CCCC2(CN(Cc3ccc(F)cc3)CCO2)C1.O=C(O)C(F)(F)F (stereo not drawn) | -7.517%
Fc1ccc(CNC2CCN(CCc3ccncc3)CC2)cc1F | -3.888%
CCC[C@H]1CN(CCCO)C[C@@H]1NC(=O)Cn1cc(C)cn1 | -8.445%
CCCc1noc(CCC(=O)N2CCCC2Cn2cc(C)cn2)n1 (stereo not drawn) | 127.2%
CC(=O)Nc1nc(C(=O)NCCOc2ccccc2)cs1 | -21.48%
Cc1cccc(NC(=O)CN2C(=O)CC(C)(C)c3ccccc32)n1 | 106.1%
Cc1ccc(CN2CCN(Cc3ccncc3)CC2=O)cc1 | -11.1%
O=C(N[C@H]1CN(c2ccncc2)C[C@@H]1C1CC1)C1CCOCC1 | 31.8%
CSc1ccc(S(=O)(=O)NC2CNC(=O)C2)cc1 (stereo not drawn) | -0.4933%
COc1cccc(C(C(=O)O)N2CCCN(c3ccnc(C)c3)CC2)c1 (stereo not drawn) | 11.66%
CCOC(=O)c1coc(N2CCN(Cc3cc(C)cc(C)c3)C(=O)C2)n1 | -24.84%
CN(C)C(=O)c1nnn(-c2ccc(Br)cc2)n1 | 110.9%
CNC(=O)c1ccc(=O)n(Cc2csc(N(C)C(C)=O)n2)c1 | 1.068%
NC(=O)C1CCCN1Cc1ccccc1NC(=O)Cc1cccc(F)c1 (stereo not drawn) | -5.666%
Cc1ccn(-c2ccc(C(=O)N3CCCC(n4ccnc4)C3)cc2)n1 (stereo not drawn) | 4.214%
CCc1oc(C(=O)OC)cc1Cn1cccc(C(F)(F)F)c1=O | 2.78%
Cc1c(C(=O)N2CCCC2c2cnn(C)c2)nnn1-c1ccccc1 (stereo not drawn) | -1.391%
O=C(Cn1c(=O)n(Cc2ccco2)c2ncccc21)NC1CC1 | 115.8%
CC(=O)N1CCCC1c1cncc(Oc2ccc(F)cc2)n1 (stereo not drawn) | 97.95%
COc1ccc2cc(CN(C)CCN3CCCCC3=O)c(=O)[nH]c2c1 | 1.998%
CC(=O)N1C[C@H]2CCCN(c3ncc(C)cn3)[C@H]2C1 | 4.198%

SMILES | Percent Effect
CN(C)c1ccc2c(c1)CN(C(=O)c1ccnnc1)C2c1cnco1 (stereo not drawn) | -12.4%
c1coc(-c2noc(CN3CCCC(Cn4cncn4)C3)n2)c1 (stereo not drawn) | -0.1927%
Cc1cc(NC(=O)Cn2ccc(-c3ccc4c(c3)OCO4)n2)n(C)n1 | 140.3%
CCc1nc2n(n1)CC(NCc1cn(C)nc1-c1cccnc1)CC2 (stereo not drawn) | -2.892%
Fc1cnc(N2CCOC3(CCN(Cc4ccsc4)CC3)C2)nc1.O=C(O)C(F)(F)F.O=C(O)C(F)(F)F | -10.48%
CNc1cncc(C2CCCN2Cc2ccn(C)n2)n1 (stereo not drawn) | 90.43%
Cc1noc(C)c1CN1CCc2ncc(Cn3cccn3)n2CC1.O=C(O)C(F)(F)F | -5.332%
Cn1ncnc1NCc1ccccc1Cl | 98%
O=C(N[C@H]1CN(C2CCOCC2)C[C@@H]1C1CC1)c1ccon1 | -9.557%
CCCC(=O)NCC(=O)NC1CC(C)(C)Cc2oc(C)cc21 (stereo not drawn) | -3.424%
CCC(CO)N(Cc1cccs1)C(=O)Cc1ccc(O)cc1 (stereo not drawn) | 12.13%
Cc1ccc2[nH]c(=O)cc(C(=O)NCCCn3nccc3C3CC3)c2c1 | -8.543%
NC(=O)C1CCN(C(=O)c2cccc(OCc3cscn3)c2)CC1 | -9.747%
O=C(O)C(F)(F)F.O=C(c1cccnc1)N1CCCC2(CCN(c3ccsc3)C2=O)C1 (stereo not drawn) | 9.95%
Fc1cccc(-n2nc(C3CC3)nc2CCn2cnnn2)c1 | -8.194%
CCN(CC)S(=O)(=O)c1ccc(NC(=O)C(C)(C)C)cc1 | -6.648%
CC(C)c1nc2c(n1C)CCN(CC(=O)Nc1nccs1)C2 | -1.818%
C=C(C)CNc1ccc(C(=O)N(CC)Cc2nccn2C)cn1 | -22.79%
CCn1cc(C(=O)Nc2ccc(C)cc2C(=O)NC)cn1 | -4.213%
COc1ncc(-c2ccc(O)cc2)c(OC)n1 | 83.6%
Cc1ccc2c(c1)C(NCc1ncnn1C)CC2 (stereo not drawn) | -32.91%
O=C(NCc1cccs1)c1nc2c(o1)CN(c1ncccn1)C2 | 0.5771%
CNC(=O)CS(=O)(=O)NC1CCC(C)CC1 (stereo not drawn) | 97.23%
O=C(CC1CCCC1)N1CCN(c2ccc(-n3cncn3)nn2)CC1 | 17.68%
Cc1nnc(CN(C)CCOc2cccc(Cl)c2)o1 | 6.512%

SMILES | Percent Effect
CCOC(C)c1nc(CN2CCN(Cc3cccnc3)CC2)cs1 (stereo not drawn) | -1.889%
CCSCCNc1cc(C)nc2c(C)c(C)nn12 | 76.05%
Cc1nc(CN2CCCn3cnc(COCC4CC4)c3C2)cs1.O=C(O)C(F)(F)F | -1.787%
Cc1noc(C)c1CN1CCN(Cc2cccnc2)c2ncccc2C1.O=C(O)C(F)(F)F.O=C(O)C(F)(F)F.O=C(O)C(F)(F)F | -12.75%
O=C(NC[C@H]1CCCN1)c1cc(COc2cccc(C(F)(F)F)c2)[nH]n1 | -12.79%
CC(NC(=O)C1=NN(C)C(=O)CC1)c1ccc(F)cc1F (stereo not drawn) | -12.15%
CC(=O)N1CCN(CC(C)(O)c2cccc(C(F)(F)F)c2)CC1 (stereo not drawn) | 108.1%
CC(C)(C)c1c[nH]c([C@@H]2COCCN2C2CCC2)n1 | -8.065%
CN1CCN(C2COC3(CCN(c4ccc(C#N)cc4)CC3)C2)CC1.O=C(O)C(F)(F)F (stereo not drawn) | 99.27%
N#Cc1ccc(OCCN2CCc3c(ncn3C3CC3)C2)cc1 | 2.68%
COc1ccc(C2OC(COc3ccccc3Br)=NN2C(C)=O)cc1 (stereo not drawn) | -8.819%
CC(C)c1nnc2n1CC(CNc1cnc3ccccc3n1)CC2 (stereo not drawn) | -3.73%
O=c1[nH]nc2n1CCN(S(=O)(=O)c1ccccc1Cl)C2 | -39.65%
O=C(NCc1cccnc1)N1CCC2(CC(=O)N(c3ccsc3)C2)C1.O=C(O)C(F)(F)F (stereo not drawn) | 89.85%
Cc1ccc(CN2CCC3(CC2)CC(NC(=O)c2ccccn2)CO3)o1 (stereo not drawn) | -7.485%
N#CCCN(CC(=O)Nc1ccc(Br)cc1Cl)Cc1cccnc1 | -15.5%
CN(Cc1ncnn1C)C(=O)CCn1ccc2ccccc21 | -15.17%
Cc1nc[nH]c1CN(Cc1ccccc1)Cc1nccs1 | 10.51%
Cc1cnccc1-n1nc(C(C)C)nc1CS(C)(=O)=O | -11.94%
COc1ccccc1C1(CNc2ncc(S(N)(=O)=O)s2)CC1 | -5.545%
O=C(O)C(F)(F)F.O=S(=O)(C1CC1)N1CC[C@@H]2[C@@H]1CCN2Cc1cccs1 | 10.91%
CCCn1ncc(CN2C[C@@H]3CCCN3C[C@@H]2CCSC)c1C | -13.92%
COCCCNC(=O)CN1CCCC1c1c(C)nn(C)c1Cl (stereo not drawn) | -2.309%
CCn1ncc2c1C(COC)N(C(=O)Cc1cccs1)CC2 (stereo not drawn) | 110.7%
Cc1ccsc1-c1cc(C(=O)O)cc(S(=O)(=O)NCc2ccccn2)c1 | -12.11%

SMILES | Percent Effect
Cn1ccc(CN2CCC(CN3CCOCC3)CC2)cc1=O | 93.59%
C=Cn1ncc(CN2C[C@@H]3C[C@@H](O)CN3C[C@H]2Cc2ccccc2)c1C | 130.9%
CCOC(=O)c1ccc(CNC(=O)c2ccncc2Cl)o1 | 1.896%
CN(C)CC1CCN(Cc2nccn2CC(F)(F)F)CC1 | 2.033%
Cc1noc([C@@H]2C[C@H]3OCC[C@H]3N(S(=O)(=O)N(C)C)C2)n1 | 112.3%
O=C(O)C(F)(F)F.O=C(c1ccncc1)N1CCCn2nnc(COCCO)c2C1 | 26.37%
CCc1ncncc1C(=O)NCCNC(=O)c1ccc(C)c(F)c1 | 24%
CN(C)C(=O)c1cc(-c2ccc(S(C)(=O)=O)cc2)c2cnn(C)c2n1 | 108.3%
CCOc1ncccc1CNC(=O)Nc1ccc(OC)c(OC)c1 | 124%
CC(C)N1Cc2c(C(=O)N3CCN(C)CC3)nn(C)c2C1 | 107%
Cc1nc2[nH]cnc(NCCCN3CCOCC3)c-2n1 | 111.6%
O=C(c1ccc(Cn2cccc2)cc1)N1CCN(CCO)CC1 | 94.5%
Cc1ccccc1SC1CCN(C(=O)C2CNC(=O)N2)CC1 (stereo not drawn) | 2.436%
CC(C)N(CC(N)=O)Cc1csc(-c2ncccn2)n1 | 8.567%
CCc1cc(NCCc2ccc(O)cc2)n2nccc2n1 | 12.11%
Cc1cnc(N2Cc3cnn(Cc4ccc(F)cc4)c3C2)nc1N(C)C | 15.57%
O=S(=O)(Nc1cnc(N2CCOCC2)nc1)c1cccc(F)c1 | -8.595%
CCn1cc(CN2CCCN(C(=O)CCc3cccs3)CC2)cn1 | 101.9%
Cc1nc(C)n(CC2CCCN(CCNC(=O)OC(C)(C)C)C2)n1 (stereo not drawn) | -2.681%
CCNC(=O)C(C)NC(=O)Nc1ccccc1Cl (stereo not drawn) | -14.58%
CN1C(=O)CC(C(=O)O)C12CCN(Cc1cc(F)ccc1Cl)CC2 (stereo not drawn) | -13.17%
Cc1cccc2[nH]c(C3CCN(C(=O)c4c[nH]c(=O)[nH]c4=O)CC3)nc12 | -6.416%
CN[C@@H]1CCC[C@@H](Oc2ccccc2Oc2ccc(C)cc2)[C@@H]1O | 109.8%

Source: ChEMBL document CHEMBL3988442, “University of Dundee, Small-Polar-MMV Screening Library” (2021)
